# HTT cytoprotect = qHTS Multiplex Assay to Identify Dual Action Probes in a Cell Model of Huntington: Cytoprotection (ATP); Potency, µM (doses to about 56.4 µM), for inactives: cytoprotection (ATP increase), most hits filed as activators; PC12 HTT-Q103 induced, cytoprotection, ATP luminescence, 40 h; AID 1471, 2008; 230,000 compounds, 0.14% hits; further: potency means the concentration at half of the fitted maximal effect; % of control where 0% means no effect; nearly all actives have a fitted effect of over 45% in size
#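 Stable PC12 Q103-GFP cells in serum-supplemented, phenol red-free DMEM; induction by tebufenozide at 100 nM final; compound dose series; cell viability quantified luminescently from ATP.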
# ALDH1A1 inh = qHTS Assay for Inhibitors of Aldehyde Dehydrogenase 1 (ALDH1A1); Aldehyde dehydrogenase 1A1 (Homo sapiens), P00352; Purified ALDH1A1, NADH fluorescence, propionaldehyde substrate; Potency, µM (series often up to 75.3 µM), without a hit: top-dose activity, negative = inhibition, usual class: inhibitors; 220,000 compounds, 7.3% hits; active means well fitted inhibition curve with a large enough effect, not every such curve was filed as active; inconclusive means small, poorly fitted or top-dose-only effect, or another doubt; inactive means no such curve, though single readings can be large or run the other way;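 further: potency means the concentration at half of the fitted maximal effect; plate controls were no enzyme wells and a reference inhibitor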
# IMPase cell inh = qHTS Assay for Identifying the Cell-Membrane Permeable IMPase Inhibitors | AID 901, 2007 | CHO-M1 cells, IP1 accumulation, HTRF TR-FRET ratio | 120,000 tested, under 10 active | inhibition (IP1 accumulation), % at 46.1 µM; active means well fitted curve in the direction sought with a large enough effect in the signal ratio, not every such curve was filed as active; inconclusive means small, poorly fitted or top-dose-only effect, or a change in a side signal; inactive means no such curve, though single readings can be large or run the other way; the % refers to the signal ratio;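 further: cells stimulated with carbachol in lithium chloride buffer; plate controls were DMSO basal wells for no effect and reference inhibitor wells for full effect; higher means more IMPase inhibition seen as more IP1 and lower FRET ratio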
# Target sequence (P97697 whole entry, looked up): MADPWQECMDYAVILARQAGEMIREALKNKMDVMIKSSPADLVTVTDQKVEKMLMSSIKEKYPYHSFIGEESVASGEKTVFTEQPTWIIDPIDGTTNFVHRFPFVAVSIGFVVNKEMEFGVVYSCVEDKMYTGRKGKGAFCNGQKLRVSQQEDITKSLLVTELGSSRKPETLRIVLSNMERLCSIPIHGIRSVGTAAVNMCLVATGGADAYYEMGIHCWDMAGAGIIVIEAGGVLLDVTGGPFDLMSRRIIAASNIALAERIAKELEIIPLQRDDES
#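 In this qHTS, compounds (final up to 46 uM) act on CHO-M1 cells that are then activated through the M1 receptor with carbachol, in pH 7.4 buffer containing 50 mM LiCl, for 30 min. IP1 accumulation is quantified by the IP-One immunoassay.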
# IMPase Li inh = qHTS Assay for Identifying the Cell-Membrane Permeable IMPase Inhibitors: Potentiation with Lithium; CHO-M1 cells, IP1 TR-FRET (IP-One), carbachol + lithium; Potency, µM (highest dose often 59.4 µM), inactives show at the top dose activity, negative = IMPase inhibition, usual class: inhibitors; 210,000 compounds, 0.35% hits;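 further: IP1 builds up when IMPase is blocked and the TR-FRET signal falls; potency means the concentration at half of the fitted maximal effect; plate controls were basal vehicle for no effect and high inhibitor control for full effect; nearly all actives have a fitted effect of over 50% in size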
#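 IP1 accumulation measured by competitive TR-FRET in lysed CHO-M1 cells after 30 min compound exposure at 37C, with a small lithium addition to potentiate weak responses. Hill-equation AC50 from ratio and donor-channel data.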
# HttQ103 aggreg = qHTS Multiplex Assay to Identify Dual Action Probes in a Cell Model of Huntington: Aggregate Formation (GFP); PC12 HttQ103-GFP aggregates, Acumen cytometry, 40 h; Potency, µM (series often up to 46.1 µM), without a hit: at the top dose activity change, negative = inhibition, usual class: inhibitors; 220,000 compounds, 1.1% hits; AID 1688, 2009; further: potency means the concentration at half of the fitted maximal effect; on the % scale 0 is the no-effect control and ±100 the full control effect; nearly all actives have a fitted effect of over 60% in size
#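 Ecdysone-promoter PC12 model expressing HTT exon 1 Q103 fused to GFP, induced by tebufenozide at 100 nM final. Compounds titrated; aggregates sized 1–25 µm scored on a 488 nm laser cytometer.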
# HPGD inh = qHTS Assay for Inhibitors of HPGD (15-Hydroxyprostaglandin Dehydrogenase); Potency, µM, without a hit: at the highest dose activity change, negative = inhibition, hits mostly inhibitors; 150,000 compounds, 4.3% hits; purified HPGD, NADH fluorescence kinetic, PGE2 substrate; 15-hydroxyprostaglandin dehydrogenase [NAD(+)] (Homo sapiens), P15428; active means well fitted inhibition curve with a large enough effect, not every such curve was filed as active; inconclusive means small, poorly fitted or top-dose-only effect, or another doubt; inactive means no such curve, though single readings can be large or run the other way; further: potency means the concentration at half of the fitted maximal effect; on the % scale 0 is the no-effect control and ±100 the full control effect
# Target sequence (P15428 whole entry, looked up): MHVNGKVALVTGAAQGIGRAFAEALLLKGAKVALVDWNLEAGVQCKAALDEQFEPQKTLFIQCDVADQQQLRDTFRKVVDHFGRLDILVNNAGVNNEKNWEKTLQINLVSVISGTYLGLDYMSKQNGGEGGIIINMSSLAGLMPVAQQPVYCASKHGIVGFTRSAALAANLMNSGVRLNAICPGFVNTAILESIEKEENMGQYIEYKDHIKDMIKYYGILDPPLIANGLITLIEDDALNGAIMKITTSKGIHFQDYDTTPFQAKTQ
#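 NADH formation kinetics: reaction with 30 uM PGE2 and 1 mM NAD+ (final), 20 nM enzyme, Tris-HCl pH 8 with Tween 20, after 15 min compound preincubation at room temperature. Fluorescence change, last versus first of five reads.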
# An asterisk follows results filed as active; ? = inconclusive; . = no result given; [ ] = dose if it differs, or a comment. Only some compounds are listed: those with a hit (about 9.4% of all), similar ones and a draw of the others. Unless noted, the call rests on the fitted dose curve; in most records, active means well fitted curve in the direction sought with a large enough effect; inconclusive means small, poorly fitted or top-dose-only effect, or another doubt; inactive means no such curve, though single readings can be large; an effect the other way counts as inactive or inconclusive.
SMILES,HTT cytoprotect,ALDH1A1 inh,IMPase cell inh,IMPase Li inh,HttQ103 aggreg,HPGD inh
COc1ccccc1/C=C/C(=O)Oc1cccc2cccnc12,6.7%,?,.,10.6%,-2.9%,.
CC1CCN(C(=O)CSc2nnc(CN3CCOCC3)n2-c2ccccc2)CC1,-18.2%,1.26µM*,14.2,12.6%[38.3 µM],3.4%,-11.6%
O=C(/C=C/C=C/c1ccccc1)c1ccco1,1.8%[10 µM],28.2µM*,.,.,13.7%[9.22 µM],.
CC(=O)NC(Cc1ccccc1)C(=O)NC1CCN(C(=O)NC2CCCCC2)CC1 (centres undefined),6.9%[10 µM],7.8%,3.2,-8.4%[38.3 µM],8.7%,-5.3%
O=C(Nc1sc2c(c1C(=O)N1CCOCC1)CCCCC2)c1cccnc1,-26.4%,22.4µM*,.,0.0%,-10.8%,.
COc1ccccc1-c1cc(C(=O)N2CCc3ccccc3C2)no1,-1.5%,.,.,.,.,.
Nc1c(NCc2ccccc2)c2ccccc2oc1=O,-7.9%,22.4µM*,7.2,13.4%[38.3 µM],-18.8%,?
COc1ccc(OC(C)C(=O)N2CCc3ccccc3C2)cc1 (centres undefined),-4.8%,-6.6%,0.6,7.5%[38.3 µM],-12.3%,25.1µM*
Cc1ccccc1Oc1nnc(-c2cccs2)c2ccccc12,11.8%[10 µM],6.1%,-17.1,.,3.55µM*,.
COc1ccc(C(=O)Nc2cccc3c2C(=O)NC3=O)cc1S(=O)(=O)N1CCOCC1,-1.1%[10 µM],?,-4.3,10µM*,13.9%,?
Cc1cccc2c1[nH]c1nc(N/N=C\c3ccco3)nnc12,0.9%[10 µM],-15.7%,0.9,-0.4%,-1.9%,-7.5%
Cc1ccc(/C=N/Nc2cn[nH]c(=O)n2)o1,?,5.2%,.,7.9%,1.6%,.
Cc1ccc(N(CCC#N)C(=O)CCl)cc1C,-22.1%[10 µM],0.355µM*,-5.1,2.5%,-2.4%,-3.7%
CCOc1ccc(Br)cc1S(=O)(=O)Nc1ccc(C(=O)Nc2ccc(C)cc2)cc1,-14.6%[0.074 µM],16.0%,.,7.0%,-3.8%,-7.9%
N#C/C(=C\c1cccc(Cl)c1)C(=O)c1ccccc1,-10.9%[10 µM],0.708µM*,.,.,-10.8%[9.22 µM],.
O=P(CCCCCCCCCP(=O)(c1ccccc1)c1ccccc1)(c1ccccc1)c1ccccc1,-124.0%,?,3.7,43.6%[38.3 µM],11.2µM*,-2.7%
CCOc1ccc(/C(O)=C2/C(=O)C(=O)N(CCOCCO)C2c2ccccc2)cc1 (centres undefined),3.9%[0.074 µM],5.1%,?,11.2µM*,?,-11.0%
O=C(O)CSc1cccc[n+]1[O-],-10.8%,0.8%,16.1,-12.3%[38.3 µM],22.6%,3.7%
CCOc1ccc(CC(=O)NNC(=S)Nc2ccc(OC)c(OC)c2)cc1,-35.8%,1.0%,.,4.0%,13.8%,.
CCOC(=O)[C@H](CCc1ccccc1)N[C@@H](C)C(=O)N1C(=O)N(C)C[C@H]1C(=O)O,1.9%,.,.,.,3.7%,.
CCOc1ccc(NC2=NCC(=O)N2CCc2ccccc2)cc1,4.5%,25.1µM*,-4.4,13.2%[38.3 µM],9.9%,-12.5%
CO[C@]1(C2=NCCN2)COc2ccccc2O1,?,-6.2%,-7.5,3.6%,.,-3.8%
Cn1c(Cn2nnc3ccccc32)nnc1SCC(=O)N1c2ccccc2Sc2ccccc21,-37.3%,4.7%,-10.2,9.5%[38.3 µM],?,-9.9%
COc1ccc(OCCC(=O)Nc2cc(C)on2)cc1,12.4%,22.4µM*,8.8,4.8%[38.3 µM],-15.5%,-4.4%
COc1ccccc1-n1c(/C=C/c2c(C)n(C)c3ccccc23)nc2ccccc2c1=O,.,.,2.1,.,.,.
SMILES,HTT cytoprotect,ALDH1A1 inh,IMPase cell inh,IMPase Li inh,HttQ103 aggreg,HPGD inh
NC(=O)CSc1cn(Cc2ccc(F)cc2)c2ccccc12,.,-4.3%,.,-1.1%,17.2%,.
Cc1noc(C)c1-c1cc(NC2CC2)ncn1,4.3%,-5.9%,.,3.9%,.,-3.5%
Cc1ccc(-c2noc(C3CCN(S(=O)(=O)c4ccc5c(c4)OCCO5)CC3)n2)o1,-7.9%[10 µM],28.2µM*,18.4,2.4%[38.3 µM],?,-2.7%
N#CC1=C(SCC(=O)c2ccccc2)NC2=C(C(=O)CCC2)C1c1ccco1 (centres undefined),-111.4%,8.91µM*,5.2,1.9%[38.3 µM],11.2µM*,?
COc1cccc2c(=O)c(C(=O)NCc3cccs3)c[nH]c12,-46.9%,?,5.7,?,-12.1%,?
CCOC(=O)C1=NN(C(C)=O)C2(CC(=O)N(c3cc(C)cc(C)c3)C2=O)C1 (centres undefined),.,7.5%,.,-8.2%,14.8%,-5.9%
COc1cccc(Nc2ncc3ncc(=O)n(C[C@H]4CCCO4)c3n2)c1,-40.3%,-12.4%,.,-0.4%,.,.
COc1ccc(NC(=O)CSc2ncnc3c2cnn3Cc2ccccc2)cc1OC,11.1%,?,3.1,9.9%[38.3 µM],12.3%,3.9%
C=CCCC(=O)Nc1nc(C)c(-c2csc(Nc3ccccc3OC)n2)s1,-93.1%,-10.2%,-5.0,7.5%[38.3 µM],17.8µM*,-19.2%
O=C(O)CCCC(=O)Nc1ccc(N2CCCC2)cc1,-20.0%[10 µM],1.9%,?,12.0%[38.3 µM],14.8%,-1.2%
CC(C)=CCC/C(C)=C/CO/N=C1/[C@H]2O[C@@H]2[C@@H](O)[C@H]2[C@H]1CCn1c(=O)n(C)c(=O)n12,-2.7%[10 µM],11.0%[13.5 µM],.,.,.,.
Cc1ccc(-c2c[nH]c(=S)n2-c2ccccc2F)cc1,-1.8%,2µM*,.,6.1%,13.0%,.
COC(=O)N1[C@H](Cc2ccccc2)C=C[C@]1(C)C(=O)NCc1ccc(N(C)C)cc1,21.2%,?,.,0.1%,.,-8.0%
COc1ccc(CNC(=O)C/C(C)=N/NC(=O)C23CC4CC(CC(C4)C2)C3)cc1,11.5%[10 µM],14.1µM*,.,12.1%,5.7%[9.22 µM],.
COc1ccc(NC(=S)Nc2ccc(OCc3ccccc3)cc2)cc1OC,12.7%[10 µM],17.8µM*,-2.5,2.6%,-27.1%,-15.1%
O=C(NNC(=S)Nc1ccc(Cl)cc1Cl)c1ccncc1,15.4%[10 µM],3.16µM*,-4.4,9.3%,11.0%,?
Cc1ccc(O)c(C(=O)c2cnc3onc(-c4ccc(F)cc4)c3c2)c1,.,14.1µM*,.,-1.7%,-5.4%,12.6µM*
c1ccc2c(CCNc3ncnc4nc[nH]c34)c[nH]c2c1,5.9%,12.8%,14.0,5.5%,?,-7.9%
CCCCn1c(=N)c(S(=O)(=O)c2ccc(Cl)cc2)cc2c(=O)n3cccc(C)c3nc21,.,.,-7.9,.,.,.
